Experimental data from PubChem BioAssay AID1863 (Southern Research Specialized Biocontainment Screening …, 2009).
The campaign covered roughly 300,000 compounds. About 480 (0.16%) were called active.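 How the source made its calls: active means inhibition over 29.93%, a cutoff 3 SD above the screen mean, later confirmed by dose response; inconclusive means inhibition over 29.93% but no dose response follow-up; inactive means inhibition at most 29.93% or unconfirmed.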 The list is a sample of the results. Entries with a potency or affinity are not part of this list.

Experiment: inhibitors of PhoP regulon expression, primary screen, Salmonella Typhimurium, GFP reporter (AID 1863);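 further: 0% = low Mg2+ inducing control and 100% = high Mg2+ repressing control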
Conditions: S. Typhimurium PhoP-regulated promoter GFP reporter, 4 h; at 50 µM; hits give high values

inhibition, inactive:
CCOC(=O)C1=C(O)/C(=C/c2cccc(OC)c2O)N=C1C -9.18%
Cn1c(CCCNC(=O)c2cccs2)nc2ccccc21 -1.8%
Cc1ccc(NC(=O)c2ncc(Cl)c(Cl)c2Cl)cc1C 2%
O=c1[nH]c(=O)n(C2OC(CO)C(O)C2O)cc1Br (stereo unspecified) 3.95%
Nc1cn(C2OC(CO)C(O)C2O)c(=O)[nH]c1=O (stereo unspecified) 3.77%
Cc1cc(CNC(=O)c2cccnc2Cl)c2ccccc2n1 1.03%
CC[n+]1c(/C=C/Nc2ccccc2)sc2ccccc21 -20.8%
CC[n+]1c(/C=C(\C)SC)sc2ccccc21 0.17%
CCN1/C(=C/c2ccc3cc(C)ccc3[n+]2CC)Sc2ccccc21 -133%
CCN1/C(=C\C=C(C(C)=O)C(C)=O)Sc2ccccc21 -11.4%
CC[n+]1c(/C=C/C=C/N(C(C)=O)c2ccccc2)sc2ccccc21 -10.1%
CC[n+]1c(/C=C/C=C/N(C(C)=O)c2ccccc2)sc2cc(OC)ccc21 -71.7%
CCN1/C(=C/C=C/C=C/C=C/c2sc3ccccc3[n+]2CC)Sc2ccccc21 -8.59%
CC[n+]1c(/C=C(/C)SC)sc2ccccc21 0.31%
COCCN1CCC(CNCc2c(C(=O)N3CCCCC3)nc3c(C)cccn23)C1 (stereo unspecified) -11.8%
CCOc1ccccc1CN1CCN(Cc2ccon2)CC1CCO (stereo unspecified) -9.77%
COc1ccc2c(CC(=O)Nc3ccc(OC)c(S(=O)(=O)N4CCOCC4)c3)coc2c1 4.59%
O=C(NCC(O)COc1ccc([N+](=O)[O-])cc1)c1ccccc1 (stereo unspecified) -9.65%
Cc1ccc(CNCCC2=CCCCC2)cc1 -46.6%
Clc1ccc(CNCCC2=CCCCC2)cc1 18.9%
O=C(NC1CC1)c1c[nH]c2ccc(S(=O)(=O)Nc3cccc(C(F)(F)F)c3)cc2c1=O 14.8%
CCn1cc(C(=O)NCCc2ccccc2)c(=O)c2cc(F)c(N3CCN(C)CC3)cc21 -0.827%
CCn1cc(C(=O)NCc2ccccc2)c(=O)c2cc(F)c(N3CCN(C(=O)c4ccco4)CC3)cc21 6.24%
CCn1cc(C(=O)O)c(=O)c2cc(F)c(N3CCN(C(=S)NC(=O)c4ccccc4Br)CC3)cc21 8.64%
C=CCNC(=O)c1cn(CC)c2cc(N3CCN(C(=O)c4ccco4)CC3)c(F)cc2c1=O 5.05%
CCC(CO)NC(=O)c1ccccc1C(F)(F)F (stereo unspecified) 2.52%
O=C(O)C1C2CCC(O2)C1C(=O)Nc1ccccc1Br (stereo unspecified) -9.38%
COC(=O)c1ccccc1NC(=O)C1CCN(C(=O)Cc2ccccc2)CC1 3.37%
CCOC(=O)COc1c(Br)cc(/C=C2\SC(=O)N(CC(=O)N3CCCC3)C2=O)cc1OC 5.47%
COc1ccc(N(C(=O)CNC(=O)c2cccs2)C(C(=O)NC2CCCC2)c2ccncc2)cc1 (stereo unspecified) -0.95%
Cc1nc2nc3c(cn2n1)C(=O)CC(C)(C)C3 -6.32%
CC(C)n1c(SCC(=O)NC2CC2)nnc1-c1ccco1 3.76%
CCOC(=O)CSc1nc2c(c(=O)n1-c1ccc(OCC)cc1)SCC2 -4.68%
COc1ccc(C(=O)c2no[n+]([O-])c2C(=O)c2ccc(OC)cc2)cc1 -73.5%
Cc1ccc(C(=O)c2no[n+]([O-])c2C(=O)c2ccc(C)cc2)cc1 -26.5%
Cc1ccc(S(=O)(=O)NN2C(=O)c3ccccc3NC2c2ccccc2O)cc1 (stereo unspecified) 2.27%
Cc1onc(-c2ccccc2)c1C(=O)NC(=S)NNC(=O)c1ccccc1O 18.4%
Cc1onc(-c2ccccc2)c1C(=O)NC(=S)NNC(=O)c1ccc(O)cc1 -7.99%
CC(C)[C@@H](COc1ccccc1)N1CCN(Cc2ccccc2)CCC1=O 11.4%
Cc1ccc(N(CC(=O)NC2CCCCC2)C(=O)CNC(=O)c2cccs2)cc1 5.02%
CNC[C@H](CC1CCCCC1)NC[C@H](CO)NCC1(c2ccccc2)CC1 5.82%
CNC[C@H](CC1CCCCC1)NC[C@H](CO)NCCc1cccc(C(F)(F)F)c1 13%
Cc1ccccc1NC(=O)NC1(C(=O)NCc2ccco2)CCCCC1 -5.56%
Cc1cccc(NC(=O)CSc2nnc(-c3ccncc3)n2CC2CCCO2)c1 (stereo unspecified) 0.37%
Clc1ccc2[nH]c3c(NCC4CCCO4)ncnc3c2c1 (stereo unspecified) 17.8%
Clc1ccc2[nH]c3c(NCCN4CCOCC4)ncnc3c2c1 -2.52%
COc1ccc(NC(=O)CSc2cc(C(=O)c3nccn3C)c3ccccc3n2)cc1 3.48%
CCOc1ccc(NC(=O)c2cc(Cl)nc3ccccc23)cc1 1.03%
C=CCNc1nc(Nc2ccccc2F)nc(OCC)n1 -4.99%
Fc1ccccc1-c1nc(NCc2ccco2)c2ccccc2n1 -13.7%
Cc1ccc(-c2nc(NCc3ccco3)c3ccccc3n2)cc1 23.9%
COc1ccccc1Nc1nc(NCc2ccco2)c2ccccc2n1 48%
OCCNc1nc(NCc2ccccc2)c2ccccc2n1 3.19%
Cc1ccccc1Nc1nc(NCc2ccco2)c2ccccc2n1 25.6%
Oc1ccccc1Nc1nc(NCc2ccccc2)c2ccccc2n1 -0.55%
CCc1noc(C)c1C(=O)Nc1ncc(C)s1 2.49%
CCC(Oc1ccccc1)C(=O)Nc1nc2ccccc2[nH]1 (stereo unspecified) -3.54%
Cc1ccc2cc(C(c3nnnn3C3CCCC3)N(Cc3ccco3)Cc3cccs3)c(=O)[nH]c2c1 (stereo unspecified) -2.55%
CN1CCc2c(sc3nc(NCCO)n(-c4cccc(Cl)c4)c(=O)c23)C1 -3.53%
CC(Oc1ccccc1)C(=O)N=C1SC2CS(=O)(=O)CC2N1c1ccc(F)cc1 (stereo unspecified) -3.91%
O=S(=O)(Nc1nc2ccccc2nc1NCC1CCCO1)c1ccc(F)cc1 (stereo unspecified) 6.59%
Cc1cc2ncn(/N=C/c3ccc([N+](=O)[O-])s3)c2cc1C -6.99%
Cc1cccc(C)c1NC(=O)CNCC(=O)Nc1c(C)cccc1C 0.56%
O=C(O)c1cccc(NC(=O)c2ccc3c(c2)C(=O)N(CC2CCCO2)C3=O)c1 (stereo unspecified) -1.15%
O=C(CSc1nc2ccccc2s1)NCc1cc([N+](=O)[O-])ccc1O -4.94%
O=C(CSc1nc2ccccc2s1)N/N=C/c1ccccc1C(=O)O -5.31%
COc1cc([N+](=O)[O-])cc(/C=N/NC(=O)CSc2ccccn2)c1O 24.8%
Cc1cc(Cl)ccc1NC(=O)CCC(=O)N/N=C/c1cc([N+](=O)[O-])ccc1O 12.1%
O=C(CSc1ccccn1)N/N=C/c1cccc([N+](=O)[O-])c1 0.8%
Cc1ccc(C)c(NC(=O)CCC(=O)N/N=C/c2cc([N+](=O)[O-])ccc2O)c1 8.86%
O=[N+]([O-])c1cccc(/C=N/Nc2ccccn2)c1 -2.55%
O=[N+]([O-])c1ccc(/C=N/Nc2ccccn2)cc1 4.65%
O=C1CCc2cc(NS(=O)(=O)c3ccccc3)cc3c2N1CCC3 3.44%
CCOC(=O)C1(Cc2ccc(Cl)cc2)CCN(C2CCC2)CC1 -6.48%
CC(C)c1nc(SCC(=O)Nc2cccc(S(N)(=O)=O)c2)n[nH]1 -17.9%
COc1ccc(CC(=O)Nc2nc(-c3ccccc3)c(C(C)=O)s2)cc1OC 5.08%
COc1ccc(S(=O)(=O)N2CCC(C(=O)NCCCc3ccccc3)CC2)cc1 -11.5%
CC(C)N=C(N)N=C(N)Nc1ccc(Cl)cc1 -0.65%
NC(N)=NC(=S)Nc1ccc(Cl)cc1 -3.56%
O=C(NCc1ccccc1)c1cncc(Br)c1 3.01%
CC1CCC2(CC1)NC(=O)N(CC(=O)c1cn(CCC#N)c3ccccc13)C2=O (stereo unspecified) -10.8%
Cc1cc(C)n2nc(C(=O)OCC(=O)c3c[nH]c4ccccc34)nc2n1 10.2%
COc1ccc(CNC(=O)CSc2nnc(NC(=O)C3CC3)s2)cc1 -0.4%
Oc1ccc(/C=N/Nc2nccnc2Cl)cc1 5.13%
Oc1ccccc1/C=N/Nc1nccnc1Cl 25.1%
Oc1ccccc1/C=N/Nc1ncc(Br)cn1 -2.93%
Oc1c(Cl)cc(Cl)cc1/C=N/Nc1ncc(Br)cn1 6.58%
Cc1ccccc1-n1c(SCC(=O)N/N=C/c2sccc2C)nc2ccccc2c1=O -15.1%
Cc1nn2c(-c3ccc(S(=O)(=O)N4CCN(C)CC4)o3)nnc2c2ccccc12 1.51%
Cc1cc2c(cc(C(=O)NCc3cccnc3)n2Cc2ccc(Cl)cc2)o1 13%
COc1ccc(N2CCOCC2)c(NC(=O)c2cccnc2)c1 0.01%
CCN(Cc1cn2cccnc2n1)C1CCCCC1 -4.78%
Cc1nc2ccc(Cl)cc2nc1C -3.83%
Cc1nc(N)nc(Cl)c1Cc1ccc(Cl)cc1 2.03%
O=[N+]([O-])c1cc2c(cc1CN1CCN(c3ccc(F)cc3)CC1)OCO2 -3.23%
CCOc1ccc(-c2nc(S(=O)(=O)c3ccccc3)c(NC)o2)cc1 -1.53%
